An excerpt weighted towards active compounds, which were near 2.8% of everything screened.
HIF act: HIF pathway transcriptional activation; activation, % at 7.5 µM (by protocol); 300,000 compounds, 0.32% hits; AID 1910; U2OS HRE-luciferase reporter, luminescence; normalized: DMSO 0%, desferrioxamine 100%;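 active means mean activation of at least 10% of the iron chelator positive control signal, with at least half of replicates also reaching 10%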
Platelet DG rel: platelet dense granule release activity | human platelet-rich plasma, SFLLRN dense granule ATP release, luminescence | inhibition, %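 (compounds screened at 7.5 µM in platelet-rich plasma)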 | 300,000 compounds, 0.22% hits;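 active means mean replicate score, as percent of positive control, at or above 50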
AHR act: activators of human aryl hydrocarbon receptor | AHR-responsive luciferase reporter cells, luminescence | activation, % at 5 µM | 320,000 compounds, 2.5% hits; in the data active means activation above about 47%;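 further: 0% = vehicle wells and 100% = reference agonist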
PolyA inhibitor: blocks polyadenylation in yeast reporter cells; AID 1875; 300,000 compounds, 0.02% hits; activity score, % at 12 µM; S. cerevisiae SKY197-pL101 polyadenylation reporter, beta-gal luminescence; efflux-impaired pdr1/pdr3 knockout yeast; score 100 = 6 SD above DMSO;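 active means lowest replicate activity score at least 50, where 100 means six control SD above control mean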;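 further: yeast exposed to compound for 9 h at 30 °C; higher score means more reporter readthrough which indicates perturbed polyadenylation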
p-CIP stab down: lowers stability of the mouse p/CIP coactivator protein; Q05BA5; F442A p/CIP-EGFP cells, EGFP fluorescence, 16 h; decrease of EGFP signal, % at 10 µM; 290,000 compounds, 0.01% hits; AID 1984;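 active means EGFP signal decrease of at least 30% at 10 µM or well 3 SD below plate mean, unless failing retest; inactive means the rest, including hits failing retest or dose response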
Target sequence (Q05BA5 1-1403): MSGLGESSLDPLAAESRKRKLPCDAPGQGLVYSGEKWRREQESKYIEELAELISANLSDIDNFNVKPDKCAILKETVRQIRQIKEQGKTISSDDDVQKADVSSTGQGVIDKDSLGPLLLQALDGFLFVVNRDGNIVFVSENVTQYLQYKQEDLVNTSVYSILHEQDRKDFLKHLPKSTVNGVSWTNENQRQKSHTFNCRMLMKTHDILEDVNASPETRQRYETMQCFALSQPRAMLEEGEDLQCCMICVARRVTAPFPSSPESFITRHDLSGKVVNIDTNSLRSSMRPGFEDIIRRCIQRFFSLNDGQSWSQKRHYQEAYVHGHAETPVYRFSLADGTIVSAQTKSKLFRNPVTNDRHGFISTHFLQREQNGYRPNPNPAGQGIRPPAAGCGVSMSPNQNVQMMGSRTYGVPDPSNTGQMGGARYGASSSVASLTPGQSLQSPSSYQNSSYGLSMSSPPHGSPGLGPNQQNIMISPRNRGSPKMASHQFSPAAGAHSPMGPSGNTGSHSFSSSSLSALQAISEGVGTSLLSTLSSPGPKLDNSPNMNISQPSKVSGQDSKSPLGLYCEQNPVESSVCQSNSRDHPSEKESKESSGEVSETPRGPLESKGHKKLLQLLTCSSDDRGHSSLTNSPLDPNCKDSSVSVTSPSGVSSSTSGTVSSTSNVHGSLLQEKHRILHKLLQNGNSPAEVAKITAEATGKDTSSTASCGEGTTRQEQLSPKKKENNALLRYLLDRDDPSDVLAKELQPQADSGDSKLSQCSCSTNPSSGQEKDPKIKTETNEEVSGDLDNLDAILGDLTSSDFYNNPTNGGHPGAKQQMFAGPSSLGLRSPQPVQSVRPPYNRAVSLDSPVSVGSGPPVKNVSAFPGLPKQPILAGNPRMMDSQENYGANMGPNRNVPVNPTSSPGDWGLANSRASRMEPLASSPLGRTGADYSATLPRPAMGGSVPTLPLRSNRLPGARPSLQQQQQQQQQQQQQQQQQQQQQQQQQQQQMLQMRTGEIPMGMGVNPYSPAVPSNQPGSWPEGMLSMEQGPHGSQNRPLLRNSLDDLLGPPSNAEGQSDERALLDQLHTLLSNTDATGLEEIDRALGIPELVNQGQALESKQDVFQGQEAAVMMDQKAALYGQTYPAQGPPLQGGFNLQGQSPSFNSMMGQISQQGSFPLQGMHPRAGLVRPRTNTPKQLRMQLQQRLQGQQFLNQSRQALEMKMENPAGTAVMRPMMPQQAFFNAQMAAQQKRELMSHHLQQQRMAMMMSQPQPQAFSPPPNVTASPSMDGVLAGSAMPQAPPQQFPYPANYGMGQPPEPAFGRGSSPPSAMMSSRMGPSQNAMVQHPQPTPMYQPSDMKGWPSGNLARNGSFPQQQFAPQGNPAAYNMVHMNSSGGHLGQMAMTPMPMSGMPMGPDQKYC
An asterisk follows results filed as active.

Screening CCOC(=O)c1c(C)nc(-c2ccccc2)nc1NC(=O)CC returned HIF act 2, Platelet DG rel -2, AHR act 47*, PolyA inhibitor 1 and p-CIP stab down -18.
For Brc1ccc(/C=N/Nc2nc3ccccc3o2)cc1 the results were HIF act 4, Platelet DG rel 1, AHR act 29, PolyA inhibitor 15 and p-CIP stab down -10.
`O=C(Nc1ccc(Cl)cc1)Nc1nc(-c2ccccc2O)cs1` gave HIF act 0, Platelet DG rel 5, AHR act -1, PolyA inhibitor -11 and p-CIP stab down -5.
Screening O=C1c2ccccc2C(Nc2ccc(Cl)cn2)N1c1cccnc1 (centres undefined) returned HIF act 0, Platelet DG rel 5, AHR act -3, PolyA inhibitor -5 and p-CIP stab down 11.
`COc1ccc(/C=C2\CCCC3C2=NN(C(=O)COC(=O)CNC(=O)c2ccccc2)C3c2ccc(OC)cc2)cc1` (centres undefined) gave HIF act 0, Platelet DG rel 0, AHR act -4, PolyA inhibitor -3 and p-CIP stab down -5.
For O=[N+]([O-])c1ccc(C2=Nc3cc(Cl)ccc3OC2)cc1 the results were HIF act 4, Platelet DG rel 6, AHR act 67*, PolyA inhibitor -32 and p-CIP stab down -7.
CC(=O)N(CCc1ccccc1)Cc1cc2cc(C)ccc2[nH]c1=O was read as HIF act -2, Platelet DG rel -1, AHR act 54*, PolyA inhibitor -9 and p-CIP stab down 0.
`CCOC(=O)CCCCC(=O)c1[nH]c(=O)[nH]c1CSc1nc(C)cc(C)n1` gave HIF act -1, Platelet DG rel 29, AHR act 5, PolyA inhibitor 17 and p-CIP stab down -6.
`CCOC(=O)C1CCN(Cc2ccccn2)CC1` gave HIF act 1, Platelet DG rel -11, AHR act -1, PolyA inhibitor 7 and p-CIP stab down -9.
Screening Cc1ccccc1NCC(=O)N/N=C/c1c[nH]c2ccccc12 returned HIF act 0, Platelet DG rel 12, AHR act 62*, PolyA inhibitor 3 and p-CIP stab down 6.
Screening Cc1ccc(C=Nc2ccccc2C(N)=O)s1 returned HIF act 0, Platelet DG rel 3, AHR act 55*, PolyA inhibitor -4 and p-CIP stab down -7.
For Cn1c(N)c(-c2nc3cccnc3n2C)sc1=S the results were HIF act 2, Platelet DG rel 11, AHR act 51*, PolyA inhibitor -17 and p-CIP stab down -12.
Screening CC(CCc1ccccc1)NC(=O)c1cc2sccc2n1C (centres undefined) returned HIF act 0, Platelet DG rel 1, AHR act 1, PolyA inhibitor 8 and p-CIP stab down -2.
Screening COCc1cc(C)nc(SCC[N+](C)(C)CC(=O)c2ccc(Br)cc2)c1C#N returned HIF act 0, Platelet DG rel 51*, AHR act 0, PolyA inhibitor -16 and p-CIP stab down 1.
Screening CCOC(=O)c1cc(-c2ccc(OC(F)F)cc2)nc2c1c(=O)[nH]c(=O)n2C returned HIF act 0, Platelet DG rel 12, AHR act 61*, PolyA inhibitor -10 and p-CIP stab down -16.
`Fc1ccc(-c2noc(-c3ccc4c(c3)CCO4)n2)cc1` gave HIF act 0, Platelet DG rel 7, AHR act 62*, PolyA inhibitor 6 and p-CIP stab down -3.
`CNc1nc2c3ccccc3n(C(C)=O)c2s1` gave HIF act 0, Platelet DG rel 50*, AHR act 45, PolyA inhibitor -9 and p-CIP stab down 7.
CCNC(=S)N(Cc1ccco1)Cc1cc2cc3c(cc2[nH]c1=O)OCCO3 was read as HIF act -1, Platelet DG rel -3, AHR act 71*, PolyA inhibitor 3 and p-CIP stab down -1.
Screening O=c1oc2ccccc2c(Nc2cc3ccccc3cc2O)c1[N+](=O)[O-] returned HIF act 4, Platelet DG rel 1, AHR act 63*, PolyA inhibitor 7 and p-CIP stab down -18.
For Cc1cc(C)cc(NC(=O)Nc2cccc(S(N)(=O)=O)c2)c1 the results were HIF act 0, Platelet DG rel 2, AHR act 58*, PolyA inhibitor -3 and p-CIP stab down -1.
For Cc1ccc(Nc2nc(-c3sc(C)nc3C)cs2)cc1 the results were HIF act -3, Platelet DG rel 5, AHR act 62*, PolyA inhibitor -9 and p-CIP stab down -4.
For COc1ccc(OC)c(/C=N/NC(=O)c2cc3c(OC)c(OC)ccc3[nH]2)c1 the results were HIF act 0, Platelet DG rel 1, AHR act 79*, PolyA inhibitor -20 and p-CIP stab down -11.
`O=S(=O)(NCC1CN(S(=O)(=O)c2c(F)cccc2F)C1)c1ccc2c(c1)OCCO2` gave AHR act 0.
Oc1ccc(-c2nccc(-c3cccs3)n2)cc1 was read as HIF act 4, Platelet DG rel 2, AHR act 70*, PolyA inhibitor -12 and p-CIP stab down 1.
`O=c1cc(-c2ccccc2)nc(/C=C/c2ccccc2)[nH]1` gave HIF act 0, Platelet DG rel 0, AHR act 36, PolyA inhibitor -14 and p-CIP stab down -18.
For O=C(Cc1ccccc1)NCC(=O)N1CCN(c2ccccc2)CC1 the results were HIF act 0, Platelet DG rel -6, AHR act -4, PolyA inhibitor 2 and p-CIP stab down -8.
For CC(=O)c1cccc(CN2CCCC(CCC(=O)NCc3ccc(C)o3)C2)c1 (centres undefined) the results were HIF act 0, Platelet DG rel -5, AHR act 3, PolyA inhibitor -14 and p-CIP stab down -7.
O=C(CCCn1c(=S)[nH]c2cc3c(cc2c1=O)OCO3)NCCc1ccccc1Cl was read as HIF act 1, Platelet DG rel -7, AHR act 7, PolyA inhibitor 10 and p-CIP stab down 0.
CCOC(=O)/C(C#N)=C\c1cn(C)c2ccccc12 was read as HIF act 0, Platelet DG rel 1, AHR act 0, PolyA inhibitor -22 and p-CIP stab down 2.
Screening O=[N+]([O-])c1cccc(/C=N/Nc2nc(C(Cl)(Cl)Cl)nc3ccccc23)c1 returned HIF act 0, Platelet DG rel 0, AHR act 54*, PolyA inhibitor 0 and p-CIP stab down 5.
Screening Cc1ccc(N=Nc2ccc(O)c(/C=N\NC(=O)c3ccc(N)cc3)c2)cc1C returned HIF act 11*, Platelet DG rel 2, AHR act 4, PolyA inhibitor -34 and p-CIP stab down 4.
For CC(Oc1ccc(Br)cc1)c1nc2c3ccccc3nc(=S)n2[nH]1 (centres undefined) the results were HIF act 0, Platelet DG rel 0, AHR act 3, PolyA inhibitor -15 and p-CIP stab down 2.
Cc1cccc(N(C(=O)c2snc(C(N)=O)c2N)C(C(=O)NCC2CCCO2)c2c[nH]c3ccccc23)c1 (centres undefined) was read as HIF act 0, Platelet DG rel 0, AHR act 9, PolyA inhibitor -5 and p-CIP stab down 6.

Screening data: PubChem, several laboratories
